hcDAF-12 act – activates DAF-12 receptor from parasite H. contortus. HEK293 hcDAF-12 lit1-tk-luc reporter, luminescence; 0% DMSO, 100% Δ7-dafachronic acid. activation, % at 6.8 µM. 370,000 tested, 1.4% active;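 active = activation above the mean of all tested compounds plus 3 SD, cut at about 5.5% in these data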;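 note: 100% = response to 3 µM Δ7-dafachronic acid high control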
DAX1 inh-1 – DAX1 (NR0B1) inhibition, primary screen | HEK293T StAR-luciferase reporter, SF-1/DAX-1 repression relief | 370,000 tested, 1.1% active | inhibition, % at 6.8 µM | AID 652010;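 active = inhibition above the mean over all tested compounds plus 3 SD, cut at about 3.6% in these data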;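 note: 0% = DAX-1 cells with DMSO and 100% = cells lacking DAX-1 with DMSO; higher inhibition means more luminescence from relief of DAX-1 repression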
ssDAF-12 act – activates DAF-12 receptor from parasite S. stercoralis; HEK293 ssDAF-12/GRIP1 lit1-tk-luc reporter, luminescence; % of 3 µM dafachronic acid response; activation, % at 6.8 µM; 370,000 tested, 1% active; AID 652126;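 active = activation above the mean over all tested compounds plus 3 SD, cut at about 0.9% in these data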;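 note: 0% = DMSO-only wells and 100% = 3 µM delta7-dafachronic acid wells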
DAX1 inh-2 – NR0B1 (DAX1) inhibition; P51843; HEK293 Gal4-DAX1 luciferase reporter, luminescence; inhibition, % at 6.75 µM; 340,000 tested, 0.99% active; AID 504766;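 active = inhibition above the mean over all tested compounds plus 3 SD, cut at about 4.2% in these data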;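 note: 0% = DAX1-transfected cells with DMSO and 100% = empty-vector control cells with DMSO; inhibition shows as a rise in luminescence from relieved DAX1 repression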
hgDAF-12 ag – agonists of H. glycines DAF-12 nuclear receptor | HEK293 GAL4-hgDAF12 UAS-luciferase reporter, agonist luminescence; normalized to butyrate control | activation, % at 6.8 µM | AID 687014 | 370,000 tested, 1.8% active;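 active = activation above a cutoff set at the mean of all screened compounds plus 3 SD, cut at about 10% in these data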;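 note: 0% = DMSO wells and 100% = sodium butyrate wells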
DAX1 inh confirm – confirmation of human DAX1 (NR0B1) inhibitors; inhibition, % at 6.8 µM; HEK293T StAR-promoter luciferase reporter, SF-1/DAX-1 repression; shares compounds with DAX1 inh-1; 2,400 tested, 87% active;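 active = inhibition above the average of every tested compound plus 3 SD, cut at about 3.8% in these data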;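 note: 0% = DAX-1 cells with DMSO and 100% = no DAX-1 control cells with DMSO; active compounds raise luminescence by relieving repression of the StAR reporter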
Target sequence (P51843 whole entry, looked up): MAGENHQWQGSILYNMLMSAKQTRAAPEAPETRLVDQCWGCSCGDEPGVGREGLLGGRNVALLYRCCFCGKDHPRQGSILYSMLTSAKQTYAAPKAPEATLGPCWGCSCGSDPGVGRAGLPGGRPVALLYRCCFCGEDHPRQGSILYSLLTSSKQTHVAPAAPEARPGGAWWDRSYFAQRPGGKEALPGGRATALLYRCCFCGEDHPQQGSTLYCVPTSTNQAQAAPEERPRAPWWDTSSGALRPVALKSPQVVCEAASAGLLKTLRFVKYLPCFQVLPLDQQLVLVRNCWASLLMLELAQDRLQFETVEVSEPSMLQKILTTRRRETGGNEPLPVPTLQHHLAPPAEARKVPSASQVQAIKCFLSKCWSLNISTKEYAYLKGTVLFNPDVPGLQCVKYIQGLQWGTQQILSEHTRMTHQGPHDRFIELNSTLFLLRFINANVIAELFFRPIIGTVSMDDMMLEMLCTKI
SF1 AF2mut Luc – nonselective inhibitor or artifact in SF-1 mutant DAX1 counter-screen; shares compounds with DAX1 inh-1; HEK293 StAR-luciferase, SF-1 AF2 mutant, luminescence; inhibition, % at 6.8 µM; 2,400 tested, 78% active;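 active = inhibition above the mean of all tested compounds plus 3 SD, cut at about 3% in these data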;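 note: 0% = DAX-1 transfected cells with DMSO and 100% = cells without DAX-1 with DMSO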
LXR ag – activates human LXR-beta, counter-screen for hcDAF-12 agonists | HEK293 Gal4-LXR tk-luc reporter, luminescence, 24 h; normalized: DMSO 0%, positive control 100% | 3,400 tested, under 10 active | activation, % at 6.8 µM | shares compounds with hcDAF-12 act;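 active = mean percent activation of the reporter above a cutoff set as the average over tested compounds plus their standard deviation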
hcDAF12 ag – confirmation of H. contortus DAF-12 agonists; shares compounds with hcDAF-12 act; HEK293 hcDAF-12 lit1-tk-luc reporter, luminescence; % of Δ7-dafachronic acid response; activation, % at 6.8 µM; 3,400 tested, 61% active;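 active = mean activation across triplicate tests above the threshold derived from the earlier primary screen, cut at about 5.5% in these data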;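 note: 0% = DMSO only wells and 100% = 3 µM Δ7-dafachronic acid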
hgDAF12 conf – hgDAF-12 agonism, confirmation assay; shares compounds with hgDAF-12 ag; 3,300 tested, 80% active; activation, % at 6.8 µM; AID 743050; HEK293 GAL4-hgDAF12 luciferase reporter, agonist mode; percent of butyrate response;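 active = mean activation over triplicate wells above the hit cutoff derived from the earlier primary screen, cut at about 11% in these data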;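 note: 0% = DMSO low control and 100% = 2 mM sodium butyrate high control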
LXRb DAF12 ctr – counter-screen for DAF-12 agonists: agonists of human LXR-beta | shares compounds with hgDAF-12 ag | HEK293 Gal4-LXR luciferase reporter, 24 h | activation, % at 6.8 µM | 3,300 tested, under 10 active | AID 743051;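 active = mean activation of the triplicate above a set limit carried over from the primary screen, none filed active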
* marks the source's active call; other numbers are inactive results; . = not tested or not shown. An excerpt weighted towards active compounds, which were near 4.1% of everything screened.

SMILES	hcDAF-12 act	DAX1 inh-1	ssDAF-12 act	DAX1 inh-2	hgDAF-12 ag	DAX1 inh confirm	SF1 AF2mut Luc	LXR ag	hcDAF12 ag	hgDAF12 conf	LXRb DAF12 ctr
COC(=O)c1c(NC(=O)COC(=O)CNC(=O)c2cccc(OC(F)F)c2)sc(C)c1C	-2	0	-2	3	1	.	.	.	.	.	.
COC(=O)c1ccc(C(=O)Nc2ccc3nc(-c4ccncc4)[nH]c3c2)cc1	-1	-1	-1	0	-3	.	.	.	.	.	.
CCOC(=O)c1cc(CC)sc1NC(=O)CC1Sc2ccc(C(F)(F)F)cc2NC1=O (centres undefined)	-2	0	-1	-1	2	.	.	.	.	.	.
O=C(NCC1COCCO1)C1CCN(S(=O)(=O)c2cccs2)CC1 (centres undefined)	-1	0	-1	.	2	.	.	.	.	.	.
O=C(CCN1CCOCC1)Nc1ccc(Cl)cc1	1	0	-2	-1	2	.	.	.	.	.	.
Cc1ccc(O)c(-c2cc(C(=O)Nc3cccnc3)[nH]n2)c1	2	4.8*	0	7.0*	19*	13*	6.2*	.	.	13*	1
CC(=O)Nc1ccc(-c2cc(-c3ccccc3)nc(-c3ccccc3)n2)cc1	2	0	-1	0	0	.	.	.	.	.	.
Cc1ccc(NC(=S)NC(=O)C2CCCC2)c(Br)c1	6.3*	9.3*	0	1	15*	9.5*	4.7*	.	.	21*	1
Clc1ccc2nc(CSc3nnc(-c4c[nH]c5ccccc45)o3)cn2c1	0	0	-1	-1	-1	.	.	.	.	.	.
Cc1cn([C@H](C(=O)NCCCCCCCCCCC(=O)N2CCNCC2)[C@@H](C)O)nn1	-2	1	-1	2	2	.	.	.	.	.	.
Brc1csc(/C=N/Nc2nc3ccccc3s2)c1	13*	5.9*	2.4*	4	20*	15*	11*	2	9.1*	.	.
COc1ccc(Cl)c2c1[nH]c1nc(SCc3ccccn3)nnc12	8.6*	11*	1.6*	2	15*	10*	3	1	6.1*	.	.
O=[N+]([O-])c1cccc(COc2ccc(CN3CCOCC3)cc2)c1	7.8*	7.2*	1.4*	2	20*	9.8*	5.5*	1	6.6*	16*	1
O=C(N/N=C/C1CC2C=CC1C2)c1ccccc1O (centres undefined)	-2	0	-1	3	4	.	.	.	.	.	.
COc1ccc(C(=O)Nc2ccc3c(c2)OCCO3)cc1	5.8*	4.7*	1.4*	-1	15*	14*	5.2*	.	.	15*	1
O=C(OCC(=O)N1CCc2ccccc21)c1ccccc1[N+](=O)[O-]	7.5*	7.1*	2.6*	1	18*	17*	9.6*	1	8.4*	17*	1
CC(=Nc1ccc(Cl)cc1N)c1c(O)cc(C)oc1=O	10*	9.8*	1.6*	.	24*	3	1	0	5.6*	16*	0
COC(=O)c1cccn(CC(=O)c2ccc(Cl)cc2)c1=O	0	-1	-1	-1	-1	.	.	.	.	.	.
